In the library only some 12% were active in any assay of this set; here they are far more common.
BAZ2B block: BAZ2B (human) inhibition | AlphaScreen BAZ2B-H3K14Ac peptide displacement | Potency, µM (titrated, usually from 114 µM), inactives show at the top dose activity change, negative = inhibition, most hits filed as inhibitors | 4.4% of 360,000 active | AID 504333; note: potency is the fitted concentration of half-maximal effect; % is set by controls: 0 for no effect and ±100 for the full control effect; nearly all actives have a fitted effect of over 60% in size
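Complex of BAZ2B and biotin-H3K14Ac (50 nM apiece) forms over 30 min at RT, then faces library compounds up to 110 uM for another 30 min; AlphaScreen beads added, 20 min dark incubation, luminescence read.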
PLK1 PBD block: inhibitors of human PLK1 polo-box domain binding; P53350; Plk1 PBD binding of FITC phosphopeptide, fluorescence polarization; Potency, µM, for inactives: max response, negative = inhibition, hits mostly inhibitors; 2.8% of 360,000 active; AID 720504; note: potency is the fitted concentration of half-maximal effect; series mostly up to about 57 µM; % is set by controls: 0 for no effect and ±100 for the full control effect; nearly all actives have a fitted effect of over 65% in size
PI5P4K alpha inh: inhibitors of human PI5P4K alpha; P48426; PI5P4Kalpha enzyme, ADP-Glo luminescence, 60 min; stronger effect = lower value; max response, %; 1.2% of 330,000 active; active = max response of -50% or lower; inconclusive = between -30% and -50%; inactive = -30% or higher; note: value at the top dose of about 77 µM; % is set by controls: 0 for no effect and ±100 for the full control effect
Target sequence (P48426 whole entry, looked up): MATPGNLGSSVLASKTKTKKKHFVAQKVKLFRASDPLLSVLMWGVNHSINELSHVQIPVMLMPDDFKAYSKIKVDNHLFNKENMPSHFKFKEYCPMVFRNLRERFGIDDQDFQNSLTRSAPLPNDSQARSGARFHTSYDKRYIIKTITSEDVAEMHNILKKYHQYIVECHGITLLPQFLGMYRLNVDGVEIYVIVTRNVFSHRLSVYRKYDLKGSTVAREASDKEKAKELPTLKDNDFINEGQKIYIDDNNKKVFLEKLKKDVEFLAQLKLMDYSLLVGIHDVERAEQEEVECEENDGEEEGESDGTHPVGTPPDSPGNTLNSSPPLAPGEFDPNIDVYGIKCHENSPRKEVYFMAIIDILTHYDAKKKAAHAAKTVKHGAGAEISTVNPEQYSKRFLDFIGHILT
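ADP-Glo luminescence end-point after a 60 min room-temperature kinase reaction. PI5P4Kalpha and substrate in HEPES pH 7.4 buffer with EGTA, 0.1% CHAPS and 5% DMSO; ATP at 5 microM final.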
G9a inh: inhibitors of human histone lysine methyltransferase G9a; Q96KQ7; G9a H3K9 monomethylation, AlphaScreen, 2 h; Potency, µM (highest dose often 102 µM), without a hit: at the top dose activity, negative = inhibition, actives largely listed as inhibitors; 8.8% of 350,000 active; note: potency is the fitted concentration of half-maximal effect; % is set by controls: 0 for no effect and ±100 for the full control effect; nearly all actives have a fitted effect of over 75% in size
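G9a (20 nM) preincubated 15 min RT with compounds, then 500 nM biotinylated H3K9 peptide and 20 uM SAM added; 2 h RT reaction. Monomethyl-H3K9 product detected by AlphaScreen with anti-H3K9me1 antibody, streptavidin donor and anti-rabbit IgG acceptor beads.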
HP1b binding inh: HP1-beta chromodomain-methylated histone interaction inhibition; P83916; AlphaScreen HP1-beta / biotin-H3K9me3 peptide binding; Potency, µM (series often up to 114 µM), for the others: at the highest dose activity change, negative = inhibition, hits mostly inhibitors; 0.56% of 390,000 active; note: potency is the fitted concentration of half-maximal effect; nearly all actives have a fitted effect of over 70% in size
Target sequence (P83916 whole entry, looked up): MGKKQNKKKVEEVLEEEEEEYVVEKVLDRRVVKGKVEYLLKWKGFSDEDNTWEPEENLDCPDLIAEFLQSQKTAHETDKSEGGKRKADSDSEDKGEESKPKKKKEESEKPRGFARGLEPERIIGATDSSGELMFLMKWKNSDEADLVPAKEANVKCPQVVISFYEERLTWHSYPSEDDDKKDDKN
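HP1-beta protein (50 nM final) preincubated 30 min at room temperature with biotinylated H3(1-18)K9me3 peptide (50 nM) in PBS pH 7.4, 0.01% Tween-20, then compound added for 30 min. AlphaScreen streptavidin donor/nickel chelate acceptor beads (10 ug/mL final), 30 min dark, luminescence read.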
JMJD2A Tudor: inhibitors of human JMJD2A Tudor domain; AlphaScreen JMJD2A-Tudor / H3K4me3 peptide binding; Potency, µM (titrated, usually from 114 µM), for inactives: top-dose activity change, negative = inhibition, most hits filed as inhibitors; AID 504339; 4.4% of 390,000 active; note: potency is the fitted concentration of half-maximal effect; % is set by controls: 0 for no effect and ±100 for the full control effect; nearly all actives have a fitted effect of over 50% in size
* marks the source's active call; other numbers are inactive results; ? = inconclusive; nt = no result given; ! = a repeat was not active; [ ] = another dose, or the depositor's remark. Unless noted, calls come from the whole dose curve; as a rule, active = well fitted curve in the direction sought with a large enough effect; inconclusive = small, poorly fitted or top-dose-only effect, or another doubt; inactive = no such curve, though single readings can be large; an effect the other way counts as inactive or inconclusive.

SMILES	BAZ2B block	PLK1 PBD block	PI5P4K alpha inh	G9a inh	HP1b binding inh	JMJD2A Tudor
CC(=O)N=c1sc2nc3ccccc3nc2n1N(C(C)=O)C(C)=O	50.1µM*	?	nt	?	?	7.94µM*
CCCCOc1ccc(/C=C2/Sc3ccccc3C2=O)cc1	-2.3%	6.9%	4.6	-30.6%[12.7 µM]	38.1%	21.9%
CC(C)CNC(=O)C1(C)CCCN1Cc1ccccc1OC(F)F (stereo not given)	nt	-6.7%	-6.0	nt	nt	nt
CN1CCN(S(=O)(=O)c2cccc(C(=O)Nc3cc(C(F)(F)F)ccc3N3CCCC3)c2)CC1	1.7%	-1.6%	18.2	50.1µM*	28.4%	-13.1%
COCCn1c(=O)c(-c2cn(C)c3ccccc23)nc2cnc(N3CCNCC3)nc21	nt	nt	nt	9.7%[0.501 µM]	nt	nt
Cc1ccc(-n2cc(CNCCN3CCOC3=O)c(-c3cccc(C)c3)n2)cc1	?	-6.8%	30.4	35.5µM*	23.7%	-22.6%
CCOc1ccccc1NC(=O)COC(=O)c1c[nH]c2ccccc12	6.1%	-6.7%	-6.8	50.1µM*	5.5%	-5.5%
O=C(O)COc1ccccc1/C=N/Nc1ccc(S(=O)(=O)Nc2ccc(Cl)cc2)cc1[N+](=O)[O-]	35.5µM*	?	-29.3	35.5µM*	?	?
CCN(CC(=O)Nc1ccccc1OC)C(=O)c1cccc(-n2cccc2)c1	?	-8.0%	-1.2	44.7µM*	-12.5%	?
Cc1nnc(SC(C)C(=O)NC2CCCCC2)[nH]c1=O (stereo not given)	nt	26.7µM*	-0.7	nt	-9.3%[57 µM]	?
CCOC(=O)Cc1csc(N/N=C/c2ccccc2)n1	-11.9%	2.9%	5.8	14.4%[59 µM]	26.2%	-25.2%
Cc1ccc(-c2nc3ncccn3c2Nc2ccc3c(c2)OCCO3)cc1	?	-13.2%	-2.3	44.7µM*	?	?
COC(=O)c1ccc(CSc2nnc(NCc3ccccc3)s2)o1	1.9%	-11.3%	7.6	50.1µM*	44.7%	-0.4%
O=C(Cn1c(-c2ccccc2)c[n+]2ccsc12)c1ccc([N+](=O)[O-])cc1	-18.2%	29.9µM*	-18.4	-38.4%	7.8%	-31.3%
Cn1c(CCc2nc3ccccc3[nH]2)n[nH]c1=S	0.3%	-19.8%	-10.4	?	16.7%	7.94µM*
Oc1ccc2ccccc2c1C=NNc1ccccn1	nt	?	24.2	nt	21.3%	-26.4%
O=C(Nc1ccc2oc(-c3cccnc3)nc2c1)c1cccnc1	10.6%	-4.8%	-1.4	3.4%[59 µM]	33.5%	-6.2%
CN(Cc1ccccc1)C(=O)[C@H]1CCC(=O)N1Cc1ccco1	-21.9%	-6.4%	1.7	44.7µM*	42.6%	-5.5%
COc1ccccc1C(=O)Nc1ccnn1C1CCN(CCC(C)c2ccc(C)o2)CC1 (stereo not given)	-27.9%	-11.8%	1.4	7.08µM*	-17.9%	-34.4%
O=C([C@@H]1Cc2ccccc2CN1)N1CCN(Cc2ccccc2)CC1	79.4µM*	1.6%	-2.5	31.6µM*	41.7%	-4.0%
CCN(CC)S(=O)(=O)c1ccc(N2CCOCC2)c(NC(=O)c2ccc(F)cc2)c1	-6.8%	?	-4.9	8.9%	-1.1%	-2.3%[11.4 µM]
CCOC(=O)/C(C#N)=C\c1cc(OC)c(OC)cc1[N+](=O)[O-]	-11.6%	7.52µM*	-70.2*	19.4%[0.501 µM]	?	11.2µM*
Cc1ccccc1-c1noc(-c2ccc(NCc3cccnc3)c([N+](=O)[O-])c2)n1	-35.3%	nt	nt	16.6%[59 µM]	40.6%	0.3%
CC(=O)N1CCN(C(=O)c2cccc(S(=O)(=O)N3c4ccccc4CC3C)c2)CC1 (stereo not given)	nt	1.0%	4.7	nt	20.4%	-9.0%
CCOC(=O)c1c(-c2ccc(F)cc2)csc1NC(=O)c1c(-c2ccccc2)noc1C	10.4%	7.3%	1.0	6.1%	43.1%	1.3%
SMILES	BAZ2B block	PLK1 PBD block	PI5P4K alpha inh	G9a inh	HP1b binding inh	JMJD2A Tudor
OC[C@H]1O[C@@](CO)(O[C@H]2O[C@H](CO)[C@@H](O)[C@H](O)[C@H]2O)[C@@H](O[C@H]2O[C@H](CO)[C@@H](O)[C@H](O)[C@H]2O)[C@@H]1O	nt	-20.6%	-2.7	nt	20.0%	1.4%
Cc1nc2oc(C(=O)c3ccc(Br)cc3)c(N)c2c2c1COC(C)(C)C2	3.1%	-8.7%	7.7	25.1µM*	29.8%	2.9%
COc1ccc(C(=O)NCCS(=O)(=O)NC2CCCC2)cc1	8.6%	-6.8%	-0.2	-17.9%	32.1%	-10.8%
CN(C)c1ccnc2c[cH-]cc12.[Fe].c1ccc(-[c-]2[c-](-c3ccccc3)[c-](-c3ccccc3)[c-](-c3ccccc3)[c-]2-c2ccccc2)cc1 (stereo not given)	1.58µM*	-14.3%	-8.9	?	3.16µM*	3.98µM*
COc1ccccc1CNC(=O)C1=CCN(S(=O)(=O)c2ccc(C)cc2)CC1	-12.9%	-15.3%	-8.4	50.1µM*	18.6%	-15.6%
O=C(Nc1nnc(S(=O)(=O)N2CCOCC2)s1)c1ccccc1Br	-3.8%	-16.5%	-20.8	79.4µM*	25.2%	-5.6%
COc1ccccc1C(=O)NC(=S)Nc1cc(C(=O)O)ccc1C	0.8%	?	0.2	44.7µM*	-1.9%	-3.5%
Cc1noc(C)c1C(=O)N1CCC1(C)C(=O)NS(=O)(=O)Cc1cccc(Cl)c1 (stereo not given)	nt	-4.6%	0.1	nt	nt	nt
c1nc(N2CCOCC2)c2cc(-c3ccoc3)ccc2n1	nt	nt	nt	3.5%[0.501 µM]	nt	nt
Cc1ccccc1S(=O)(=O)N1CCN(C)CC1	9.2%	-9.4%	0.7	9.7%	7.8%	-12.4%
CC1=NN(c2nc(-c3ccc(C)cc3)cs2)C(=O)C1N=Nc1cccc(C)c1 (stereo not given)	?	-7.1%	1.5	?	?	?
CCOC(=O)C1C(C(=O)OC)=C(c2ccc(OC)cc2)c2ccccc2N1S(=O)(=O)C(F)(F)F (stereo not given)	nt	-9.6%	6.0	14.3%[59 µM]	33.4%	-17.3%
O=C(CN1C(=O)CC(c2ccco2)Sc2ccccc21)Nc1cccc(C(F)(F)F)c1 (stereo not given)	-36.9%	nt	nt	-15.2%[59 µM]	30.7%	-9.5%
O=C(COC(=O)c1cc2ccccc2oc1=O)Nc1cccc(S(=O)(=O)N2CCCCCC2)c1	5.4%	-11.1%	-1.0	20.9%[59 µM]	6.2%	-11.4%
COc1ccccc1Cc1c(-c2ccc(C)cc2)nc2cc(C)c(Br)c(C)n12	nt	-5.4%	17.8	nt	nt	nt
Cc1nc(NC(=O)c2ccccc2)sc1-c1csc(N)n1	?	-14.3%	-14.0	8.91µM*	-19.8%	?
CCOc1ccccc1NC(=O)CN1C(=O)C(=O)c2ccccc21	-12.2%	nt	nt	3.8%[59 µM]	29.3%	-15.1%
Cc1cc(C)n(CCc2nc(-c3cccs3)cs2)n1	5.4%	?	1.9	?	50.7%	3.3%
CCOc1ccc(-c2nnc(SCC(=O)Nc3cccc(OC)c3)nc2-c2ccc(OCC)cc2)cc1	-6.1%	nt	nt	-15.8%[59 µM]	17.5%	-28.4%
O=C(O)c1ccccc1C(=O)NNc1cccc(Cl)n1	-21.3%	-8.4%	5.1	44.7µM*	20.0%	-6.4%
COc1ccc(OCc2nn3c(Cn4cnc5ccccc54)nnc3s2)cc1	4.3%	15µM*	nt	5.62µM*	?	-33.3%
C/C(=N\N1CCN(c2ccc(Cl)cc2)CC1)c1cccc([N+](=O)[O-])c1	?	-2.2%	3.1	22.4µM*	-17.1%	?
